Screens from PubChem BioAssay.
The list is not random: actives were taken first. Their share in the collection is about 3.3%.
rCAG binder = binders of r(CAG) RNA repeats, primary screen, biochemical, fluorescence | actives 1.3% (n = 370,000) | inhibition, % at 3 µM | r(CAG) RNA repeat, TO-PRO-1 dye displacement fluorescence;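 active = inhibition above the plate cutoff, the mean of all test compounds on that plate plus 3 SD, cut at about 35% in these data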;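 also: higher means more dye released from RNA so lower well fluorescence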
PRMT1 FP inh = PRMT1 methyltransferase inhibitors, primary screen, biochemical, fluorescence polarization | Protein arginine N-methyltransferase 1 (Homo sapiens), Q99873 | recombinant PRMT1, activity-based probe fluorescence polarization | AID 652257, 2013 | actives 1.3% (n = 370,000) | inhibition, % at 2.79 µM;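 active = inhibition above about 21% made by adding two undisclosed values, limit read from the data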
ABHD5 PLIN5 PPI = ABHD5-PLIN5 interaction inhibitors, primary screen, cell lysate, split luciferase complementation, luminescence; Perilipin-5 (Homo sapiens) + 1-acylglycerol-3-phosphate O-acyltransferase ABHD5 (Homo …; inhibition, % at 4 µM; actives 0.78% (n = 360,000); Split G. princeps luciferase complementation, 4 h;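 active = inhibition above the mean inhibition across every tested compound plus 3 SD, cut at about 22% in these data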
NOD2-RIPK2 inh = NOD2-RIPK2 binding disruptors in cells, primary screen, fluorescence, CHO cells, BLA complementation; Receptor-interacting serine/threonine-protein kinase 2 (Homo sapiens), O43353; CCF4 ratio; inhibition, % at 4.98 µM; actives 0.38% (n = 360,000); in the data active = inhibition above about 21%
TLR9-MyD88 inh = inhibitors of TLR9-MyD88 association in cells, primary screen, cell-based, CHO, BLA complementation, fluorescence. CCF4 FRET ratio. inhibition, % at 4.98 µM. actives 0.21% (n = 340,000). AID 504734, 2011;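 active = inhibition above the mean over all tested compounds plus 3 SD, cut at about 21% in these data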
TLR4-MyD88 BLA = inhibitors of TLR4-MyD88 association in cells, primary screen, cell-based, HeLa CL3-4, BLA complementation, FRET ratio. Toll-like receptor 4 (Homo sapiens) + Myeloid differentiation primary response protein …. inhibition, % at 8.4 µM. actives 0.18% (n = 200,000). HeLa CL3-4 TLR4/MyD88 BLA complementation; in the data active = inhibition above about 25%
Target sequence (O00206 whole entry, looked up): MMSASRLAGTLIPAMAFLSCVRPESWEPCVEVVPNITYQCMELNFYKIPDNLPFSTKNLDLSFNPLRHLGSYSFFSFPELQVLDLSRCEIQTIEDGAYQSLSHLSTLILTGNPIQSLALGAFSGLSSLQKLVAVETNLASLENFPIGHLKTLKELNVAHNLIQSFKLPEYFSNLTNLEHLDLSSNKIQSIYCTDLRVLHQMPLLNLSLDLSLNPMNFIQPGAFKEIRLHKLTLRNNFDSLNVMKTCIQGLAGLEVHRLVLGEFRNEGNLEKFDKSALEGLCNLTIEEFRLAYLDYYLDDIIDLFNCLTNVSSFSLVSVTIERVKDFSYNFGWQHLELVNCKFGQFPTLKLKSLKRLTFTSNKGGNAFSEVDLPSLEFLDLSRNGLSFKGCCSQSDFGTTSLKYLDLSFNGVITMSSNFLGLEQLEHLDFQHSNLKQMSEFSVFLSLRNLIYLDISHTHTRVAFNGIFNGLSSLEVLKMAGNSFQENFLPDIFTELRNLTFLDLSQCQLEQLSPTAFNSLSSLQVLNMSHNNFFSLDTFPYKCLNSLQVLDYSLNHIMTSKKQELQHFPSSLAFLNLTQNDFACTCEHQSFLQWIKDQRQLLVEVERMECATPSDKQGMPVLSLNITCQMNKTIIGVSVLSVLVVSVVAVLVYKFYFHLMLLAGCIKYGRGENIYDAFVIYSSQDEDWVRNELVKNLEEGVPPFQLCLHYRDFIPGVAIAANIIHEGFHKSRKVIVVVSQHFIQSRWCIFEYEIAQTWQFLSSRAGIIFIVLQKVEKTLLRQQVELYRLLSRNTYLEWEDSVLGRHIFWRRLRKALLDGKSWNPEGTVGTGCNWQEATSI
Target sequence (Q99836 whole entry, looked up): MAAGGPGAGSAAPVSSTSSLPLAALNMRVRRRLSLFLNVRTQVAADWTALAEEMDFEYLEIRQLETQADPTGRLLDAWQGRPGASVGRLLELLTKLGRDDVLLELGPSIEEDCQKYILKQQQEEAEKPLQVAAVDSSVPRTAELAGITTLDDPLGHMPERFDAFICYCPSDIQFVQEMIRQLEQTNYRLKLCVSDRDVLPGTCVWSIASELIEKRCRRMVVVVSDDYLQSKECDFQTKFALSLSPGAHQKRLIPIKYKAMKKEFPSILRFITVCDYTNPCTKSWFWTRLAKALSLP
ABHD5 PLIN5 conf = ABHD5-PLIN5 interaction inhibitors, confirmation, biochemical, luminescence; shares compounds with ABHD5 PLIN5 PPI; actives 67% (n = 2,200); inhibition, % at 4 µM; in the data active = inhibition above about 23%
HNF4 counter = HNF4 dimerization inhibitors, counter-screen for ABHD5-PLIN5 interaction inhibitor project, biochemical, split-luciferase complementation, luminescence | AID 651674, 2012 | actives 77% (n = 2,200) | inhibition, % at 4 µM | shares compounds with ABHD5 PLIN5 PPI;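 active = mean inhibition across replicate wells exceeding the computed hit threshold, cut at about 13% in these data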;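 also: light from luciferase halves that rejoin when HNF4 fusion proteins dimerize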
Of the large screens only hits and unclear results are named; the others gave an inactive call (follow-up assays come after a bar, where shown).

O=C(NNc1nc(-c2ccc(Cl)cc2)cs1)c1ccco1	none
COC(=O)c1sc(-c2ccccc2)cc1NC(=O)C1CC1	none
CC(=O)Oc1c(Cl)c(N2CCOCC2)c(OC(C)=O)c2ccccc12	ABHD5 PLIN5 PPI 36 | ABHD5 PLIN5 conf 79 | HNF4 counter inactive
Nc1ncnc2c1ncn2[C@@H]1O[C@H](C(=O)NCc2ccc(OC(F)(F)F)cc2)[C@@H](O)[C@H]1O	none (no result: TLR9-MyD88 inh, TLR4-MyD88 BLA)
O=C(/C(=C/O)N=Nc1ccc(Cl)cc1)c1ccncc1	ABHD5 PLIN5 PPI 37.8 | ABHD5 PLIN5 conf 37.7 | HNF4 counter inactive
Cc1cc(C)c2cc(C#N)c(SCC(=O)NCc3ccco3)nc2c1	ABHD5 PLIN5 PPI 35 | ABHD5 PLIN5 conf 66 | HNF4 counter 73
CCN1CCN(C(=O)C2CC(=O)N(c3ccc(Cl)cc3)C2)CC1 (configuration not stated)	none (no result: TLR4-MyD88 BLA)
Cc1cccc(C(=O)NCCCn2ccnc2)c1C	ABHD5 PLIN5 PPI 102 (no result: TLR4-MyD88 BLA) | ABHD5 PLIN5 conf inactive | HNF4 counter inactive
CCOC(=O)c1cnc(SC)nc1Sc1cc(Cl)ccc1Cl	none
COc1ccccc1N1CCNC(C)C1=O (configuration not stated)	ABHD5 PLIN5 PPI 57.2 (no result: TLR4-MyD88 BLA) | ABHD5 PLIN5 conf inactive | HNF4 counter 14.7
Cc1ccc(C(=O)CC(C(=O)O)n2cnc([N+](=O)[O-])n2)cc1 (configuration not stated)	ABHD5 PLIN5 PPI 55 | ABHD5 PLIN5 conf 29 | HNF4 counter 58
O=[N+]([O-])c1ccc(C=Nc2ccccc2)cc1	none (no result: TLR9-MyD88 inh, TLR4-MyD88 BLA)
COc1ccccc1C(c1c(O)nc(SC)[nH]c1=O)c1c(O)nc(SC)[nH]c1=O	ABHD5 PLIN5 PPI 23.5 (no result: TLR4-MyD88 BLA) | ABHD5 PLIN5 conf 48.6 | HNF4 counter 42.5
O=C(CSc1ccccc1)Nc1ccccc1C(=O)O	none
CCCc1ccc2oc(C(=O)N(C)Cc3nccs3)c(C)c2c1	none (no result: TLR4-MyD88 BLA)
CCCOc1ccc(N2C(=O)CC(SCCc3nc4ccccc4[nH]3)C2=O)cc1 (configuration not stated)	none
Clc1c(Cl)c(Cl)c2n[nH]nc2c1Cl	none (no result: TLR4-MyD88 BLA)
COc1cccc(CNc2nc3cc(-c4ccc(C(=O)N5CCN(C)CC5)cc4)sc3c(=O)n2C)c1	ABHD5 PLIN5 PPI 23.6 (no result: TLR9-MyD88 inh, TLR4-MyD88 BLA) | ABHD5 PLIN5 conf inactive | HNF4 counter inactive
O=C(Cn1cc(COc2c(F)c(F)cc(F)c2F)nn1)c1ccc(O)cc1	ABHD5 PLIN5 PPI 30.9 (no result: TLR4-MyD88 BLA) | ABHD5 PLIN5 conf 45.1 | HNF4 counter 34.6
Cc1ccc(CNC(=O)Cc2noc3ccccc23)cc1	none
COc1ccc(C(=O)OCC(=O)N2CCN(S(=O)(=O)c3ccc(C)cc3)CC2)cc1[N+](=O)[O-]	ABHD5 PLIN5 PPI 86 (no result: TLR4-MyD88 BLA) | ABHD5 PLIN5 conf inactive | HNF4 counter inactive
COc1ccc(CCNC(=O)c2cccc(S(=O)(=O)N3CCOCC3)c2)cc1OC	ABHD5 PLIN5 PPI 27.1 (no result: TLR4-MyD88 BLA) | ABHD5 PLIN5 conf inactive | HNF4 counter inactive
O=C(O)C1CCC(CNS(=O)(=O)c2ccccc2)CC1 (configuration not stated)	none (no result: TLR4-MyD88 BLA)
CC(/C=C/c1ccco1)=N\NC(=O)c1cccnc1	none
COc1ccc(C(=O)/C=C/c2ccc(O)cc2)cc1	none
NS(=O)(=O)c1cccc(NS(=O)(=O)c2ccc(/C=C/C(=O)OCC(=O)c3ccc(Br)cc3)cc2)c1	none
O=C(CSc1c2c(nc3cc(Cl)ccc13)CCCC2)NCc1ccco1	PRMT1 FP inh 23, ABHD5 PLIN5 PPI 24 | ABHD5 PLIN5 conf 42 | HNF4 counter 38
CN(Cc1ccco1)C(=O)CCc1nc2sc3c(c2c(=O)[nH]1)CCCC3	ABHD5 PLIN5 PPI 24 (no result: TLR4-MyD88 BLA) | ABHD5 PLIN5 conf 26 | HNF4 counter 43
Oc1cccc(Nc2nc(N3CCOCC3)nc(N3CCOCC3)n2)c1	ABHD5 PLIN5 PPI 25 (no result: TLR4-MyD88 BLA) | ABHD5 PLIN5 conf inactive | HNF4 counter 15
Cn1cc(CN(CCCN2CCOCC2)C(=S)Nc2cccc(Cl)c2)c2ccccc21	ABHD5 PLIN5 PPI 25.4 | ABHD5 PLIN5 conf inactive | HNF4 counter inactive
O=C1CC(N2CCc3ccccc32)C(=O)N1c1ccccc1 (configuration not stated)	none (no result: TLR4-MyD88 BLA)
COc1ccc(Cl)cc1NC(=O)CSc1nc(C)cc(C)n1	none
C[C@@H]1CCCCO[C@H](CN(C)C)[C@H](C)CN([C@@H](C)CO)C(=O)c2cc(NC(=O)Nc3ccc(C(F)(F)F)cc3)ccc2O1	none (no result: TLR4-MyD88 BLA)
CCCCCc1cc(=O)oc2c(C(CCN(CC)CC)c3ccc(N(C)C)cc3)c(OC)cc(OC)c12 (configuration not stated)	none (no result: TLR4-MyD88 BLA)
C=CCn1c(SCC(=O)NCCOC)nc2scc(-c3ccco3)c2c1=O	PRMT1 FP inh 47.3, ABHD5 PLIN5 PPI 31.6 | ABHD5 PLIN5 conf 42.1 | HNF4 counter 81.7
O=C(CSc1nncn1-c1ccccn1)Nc1ccccc1Cl	none (no result: TLR4-MyD88 BLA)
COc1cc(/C=C/C(=O)c2ccccc2O)cc(OC)c1OC	ABHD5 PLIN5 PPI 52 | ABHD5 PLIN5 conf 90 | HNF4 counter 84
COc1ccc(S(=O)(=O)N2CCCCCC2)cc1NC(C)C(=O)Nc1ccc(NC(C)=O)cc1 (configuration not stated)	ABHD5 PLIN5 PPI 47.4 (no result: TLR4-MyD88 BLA) | ABHD5 PLIN5 conf inactive | HNF4 counter inactive
CCOC(=O)c1sc(NC(=O)CSc2nc(C)cc(C)n2)c(C#N)c1C	none
C=C(CCC(=O)c1ccccc1)C(=O)c1ccccc1	ABHD5 PLIN5 PPI 32 | ABHD5 PLIN5 conf 68 | HNF4 counter 67
CCOC(=O)/C(=C/c1c(C)n(C)c2ccc([N+](=O)[O-])cc12)C(C)=O	ABHD5 PLIN5 PPI 45.8 | ABHD5 PLIN5 conf 82.8 | HNF4 counter 75.7
CN(C)CCCN1C(=O)C(=O)/C(=C(/O)c2ccc3c(c2)OCO3)C1c1cccnc1 (configuration not stated)	none (no result: rCAG binder, PRMT1 FP inh, ABHD5 PLIN5 PPI, NOD2-RIPK2 inh, TLR9-MyD88 inh)
CCc1nc2sc3ccccc3c(=O)c2c(=O)n1Cc1ccco1	PRMT1 FP inh 21.2, ABHD5 PLIN5 PPI 23.6 | ABHD5 PLIN5 conf 35.8 | HNF4 counter 49.7
COc1ccc(C(=O)N2C=Cc3ccccc3C2C(N)=O)cc1 (configuration not stated)	none (no result: TLR4-MyD88 BLA)
